Data published in ChEMBL document CHEMBL3988442, “University of Dundee, Small-Polar-MMV Screening Library” (2021).
About 420 (0.61%) of roughly 69,000 compounds showed an effect of 50% or more. Shown is part of a subset that was picked to be rich in strong results.

The compounds below were run against T1, Histidine--tRNA ligase (Leishmania infantum) (UniProt A4I591) (assay: Leishmania infantum Histidine tRNA synthetase (LdHisRS)). Conditions: 30 µM.
T1 sequence (whole entry): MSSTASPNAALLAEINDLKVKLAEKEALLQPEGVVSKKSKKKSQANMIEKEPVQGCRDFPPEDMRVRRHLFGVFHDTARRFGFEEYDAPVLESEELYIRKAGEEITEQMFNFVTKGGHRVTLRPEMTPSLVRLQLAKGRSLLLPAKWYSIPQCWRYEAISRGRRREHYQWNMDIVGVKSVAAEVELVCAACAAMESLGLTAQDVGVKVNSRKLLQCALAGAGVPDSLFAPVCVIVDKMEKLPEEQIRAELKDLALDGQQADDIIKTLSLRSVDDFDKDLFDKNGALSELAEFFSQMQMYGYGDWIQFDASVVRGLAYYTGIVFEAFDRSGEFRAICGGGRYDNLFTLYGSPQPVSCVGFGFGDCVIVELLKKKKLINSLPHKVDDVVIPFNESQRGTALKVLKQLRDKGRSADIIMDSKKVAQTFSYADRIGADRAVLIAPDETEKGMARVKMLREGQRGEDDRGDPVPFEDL
Assay type: functional
Parameters: scale not given: in the data most compounds retested in dose-response had high values

SMILES | Percent Effect [%]
CCOC1CCN(C(=O)Nc2ccc(=O)n(C)c2)CC1 | 114
O=C(NC1CC1)[C@H]1C[C@H]2OCC[C@H]2N(Cc2ccc(F)cc2)C1 | 2.78
c1cncc(-c2ccc3c(c2)CCC32CCNCC2)c1 | 20
O=C1O[C@@H]2CN(c3cnccn3)C[C@@H]2N1CCCc1ccc(F)cc1 | 11
CC(C)n1nc2c(cc1=O)CN(c1nc3ccccc3s1)CC2 | 18.2
COc1ccc(C2CC(=O)Nc3nc(N4CCOCC4)sc32)c(OC)c1 (stereo not given) | 115
CCn1nc2c(cc1=O)CN(Cc1nc(-c3cccs3)no1)CC2 | 25.9
Cc1cc(C)n(CCCn2cncc2-c2ccc3c(c2)CC(C)N3C)n1 (stereo not given) | 64.4
COCCNC(=O)[C@H]1CN(Cc2nccs2)C[C@H]2OCC[C@@H]12 | 15.2
CC(=O)N1CCN2C[C@H](CO)[C@@H](c3ccccc3)[C@H]2C1 | 2.04
CCOC1CCN(C(=O)NCc2ccc(C(=O)N(C)C(C)C)cc2)CC1 | 16.7
CC(C)c1ccc(C(=O)O)cc1S(=O)(=O)Nc1ccc(=O)n(C)c1 | 84.6
O=C(CN1CCc2cncnc2C1)NCCOc1ccccc1 | 50
COCCC(=O)N1CC[C@@H]2O[C@@H](C)C[C@H]2C1 | 15.3
CN(C)S(=O)(=O)N1CC[C@]2(O)CCN(c3cc(C#N)ccn3)C[C@@H]2C1 | 15.7
N#Cc1ccsc1N1CCC(Sc2ccncc2)C1=O (stereo not given) | 53.1
Cc1oc(C)c(C(=O)N2CCN(Cc3cscn3)CC2)c1C | 13.3
COCC1(CNC(=O)[C@@]23CNC[C@@H]2CN(C2CCCC2)C3)CC1 | 12.8
COCCNC(=O)[C@H]1CC[C@@H]2[C@@H](CCN2S(C)(=O)=O)O1 | 22.9
CS(=O)(=O)N[C@H]1COC[C@@H]2CN(Cc3ccco3)C[C@@H]21 | -1.39
CCCN1C[C@H]2CC[C@@H]1CN(Cc1ccc(-n3cccn3)cc1)C2 | 50.8
Cn1cc(NS(=O)(=O)c2ccc3c(c2)CCCC3)ccc1=O | 41.8
Cc1nnc([C@@H]2CCO[C@@H]3CCN(C(=O)Cc4ccccn4)C[C@@H]32)o1 | 15.8
O=C(c1ccnnc1)N1C[C@@H](OCC2CCOCC2)[C@H]2OCCC[C@H]21 | 11.8

SMILES | Percent Effect [%]
COc1cccc([C@@H]2N[C@H](c3nccs3)Cc3ccsc32)c1OC | 9.86
Cc1nn(C)c(C)c1C1CCCN1Cc1nc(C)c2ccccc2n1 (stereo not given) | 46
COCCNC(=O)[C@H]1CN(c2nnc(C)s2)C[C@H]2OCC[C@@H]12 | 5.11
N#Cc1cccc(CNCCC(=O)N2CCc3sccc3C2)c1 | 5.38
Cc1cc(C)c(CNC(=O)N2CCCC2c2ccccn2)c(=O)[nH]1 (stereo not given) | 12.3
O=C(c1cnccn1)N1CCN2C[C@H](OCC3CC3)C[C@H]2C1 | 15.1
COc1cccn(CC(=O)N(C)Cc2ccoc2)c1=O | 47.6
O=C(NC1CCCC1)N1C[C@H]2CN(c3ccncc3)C[C@@]2(C(=O)O)C1 | -1.96
OCCNc1cc(-c2nccnc2N2CCCC2)c2cc[nH]c2n1 | 62.8
c1cc(CN2CC[C@H]3O[C@@H](COCC4CCOCC4)CC[C@H]32)ccn1 | 22
NC(=O)NC(=O)CN1CCN(CC2CC2)c2ccccc21 | 31.2
O=C(N[C@@H]1CN(Cc2ccoc2)C[C@@H]2CCCO[C@@H]21)C1CCC1 | 11.8
c1ccc2sc(N3CCCN(c4ncnc5c4CCNC5)CC3)nc2c1 | 57.1
NCCc1cccc(CN2CCN(c3cccc(Cl)c3)C(=O)C2)c1 | 14.8
COc1ccc(CN2CCO[C@H]3CN(C(=O)C4CC4)CC[C@H]3C2=O)cc1 | 11.1
C=Cc1cccc(CN2C[C@H]3CC[C@@H]2CN(Cc2c(C)noc2C)C3)c1 | 27.4
FC1(F)CCN(Cc2cccnc2)CC12CCN(c1ccccc1)C2 (stereo not given) | 57.3
Cc1cnc(C(=O)N2C[C@H]3CN(Cc4cccs4)C[C@H]3C2)cn1 | -3.19
O=C(NCc1cccnc1)[C@H]1CC[C@@H]2[C@@H](CCN2c2ncccn2)O1 | 7
CCc1ccccc1OCCN1CC[C@@]2(O)CCNC[C@H]2C1 | 15.8
O=C(c1ccccc1)N1C[C@@H]2CCCO[C@@H]2[C@H](N2CCOCC2)C1 | 17.5
Cc1cc2nc(SCC(=O)N3CCCC3)n(C)c(=O)c2[nH]1 | 5.26
Cc1nnc(NCC2(c3ccccc3)CC2)c(C#N)c1C | 9.62
Cc1noc(C)c1CNc1ccc2nc(C3CC3)sc2c1 | 75.9

SMILES | Percent Effect [%]
CCn1nc2c(cc1=O)CN(c1nc3ccccc3s1)CC2 | 72.7
COc1cccn(Cc2nnc(-c3cccc(F)c3)o2)c1=O | 91.8
O=C(NCC1CC1)[C@H]1C[C@H]2OCC[C@H]2N(Cc2ccsc2)C1 | 0
O=C(c1ncccn1)N1C[C@H]2CCC[C@@]2(COCc2cccnc2)C1 | -3.92
CN(C)c1nccc(N2CCO[C@H]3CN(Cc4nccn4C)C[C@H]32)n1 | 3.19
CC(C)CN1CCC(NCCNc2cccnc2)CC1 | 9.76
CCN(CC1CCOCC1)C(=O)Cn1cccc(C(F)(F)F)c1=O | 13.2
Cn1cc(C(=O)N2C[C@@H]3CN(S(C)(=O)=O)CCO[C@@H]3C2)cn1 | 7.55
COC[C@@]12CC[C@@H](N3CCOCC3)C[C@H]1CCN(c1ncccc1Cl)C2 | 22.9
COc1cccc(OCC(=O)Nc2cc(C)cnc2OC)c1 | -3.17
CC(Nc1nc(-c2ccccc2)nc2c1CCNCC2)c1cccnc1 (stereo not given) | 16.4
Cn1cc(CCC(=O)N2C[C@@H]3CC[C@H](C2)N(Cc2ccccn2)C3)cn1 | 24.1
CCOC(=O)[C@]12CCCN(Cc3nccs3)C[C@H]1CN(C(C)=O)C2 | 10.7
Cc1nn(C)c(C)c1-c1c(-c2ccccc2)ncn1[C@H](CO)C(=O)O | 1.57
CCCn1cc(NC(=O)c2ccc(N(C)CC)cc2)ccc1=O | 31.5
O=C(CC1CC1)N[C@@H]1CN(Cc2ccoc2)C[C@@H]2CCCO[C@@H]21 | -31.4
Cn1c(=O)c2c(n3ncnc13)NC(=O)CC2c1ccc(F)cc1 (stereo not given) | 6.9
Cc1cc(CN2CC[C@H]3OCC[C@@]3(C(=O)NCc3ccco3)C2)no1 | 11.4
CCn1cc(CNc2ccc(Br)c(OC)c2)cn1 | 16.9
COCCN(C)C(=O)Cn1cccc(OC)c1=O | 105
COc1ccccc1N1CCN(c2nc(N)nc3[nH]cnc23)CC1 | 21.7
CCn1nc2c(cc1=O)CN(Cc1nnc(C3CC3)o1)CC2 | 22.6
